# Data: PubChem BioAssay (NCI)
# Values joined by “and” are separate entries in the source; they are usually repeats but may differ in a detail not shown here. Identical values can stand only once. Compounds without any hit were thinned out: in the full panel of roughly 83,000, 20% have a hit.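 A percent growth of 40 corresponds to 60% growth inhibition; 0 means no net growth; -100 means all cells died. Active threshold: below 10.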 Values without a mark were called inactive. Active and inactive are the calls of the source.
# Assays:
# Experiment in all cases: NCI-60 one-dose screen, 48 h (100 = growth as untreated, 0 = no growth, -100 = all killed)
# Conditions in all cases: 10 µM unless noted
# [1] = test system: DU-145 prostate
# [2] = test system: K-562 leukemia
# [3] = test system: MALME-3M melanoma
# [4] = test system: MDA-MB-231 breast
# [5] = test system: RXF 393 renal
# [6] = test system: SF-268 CNS
# [7] = test system: SF-295 CNS
# [8] = test system: SF-539 CNS
# [9] = test system: UACC-257 melanoma
# [10] = test system: M14 melanoma
SMILES,growth [1],growth [2],growth [3],growth [4],growth [5],growth [6],growth [7],growth [8],growth [9],growth [10]
COc1cc(NS(=O)(=O)C(C)C)cc(-c2cc(-c3ccc(N4CCNCC4)cc3)cnc2N)c1,90.8%,5.48% (active),79.6%,89.8%,41%,70.3%,91.7%,58.3%,91.4%,58.6%
[Cu+].[NH-][C@H]1C[N-]C(=O)[C@H]([C@H]2CCN=C(N)N2)[N-]C(=O)/C(=C\NC(N)=O)[N-]C(=O)[C@H](CNC(=O)C[C@@H](N)CCCN)[N-]C(=O)[C@H](CO)[N-]C1=O,112%,101%,101%,101%,105%,107%,99.6%,106%,99.8%,104%
CCCCC1=C(Br)C(=O)c2nc(C)ccc2C1=O,101%,34%,83.6%,80.9%,90.4%,92.8%,103%,92.6%,94%,96%
COc1cc(-c2nc3occn3c2-c2ccnc(NCCCNS(=O)(=O)c3ccc(O)cc3)n2)ccc1F,110%,80.6%,-7.42% (active),67.1%,105%,110%,91.6%,110%,54.4%,26.2%
O=c1c2c([nH]c3ccccc13)CCCC2,106% and 70.7%,95.9% and 11.3%,104% and 36.8%,95.8% and 54.9%,105% and 63.4%,98.8% and 53.2%,95.4% and 13.1%,99.5% and 46%,100% and 58.8%,98.5% and 15.6%
N#Cc1ccccc1OCC(=O)Nc1nc2c(s1)COc1ccccc1-2,114%,104%,107%,102%,101%,104%,79.5%,101%,112%,105%
COc1ccccc1/C=C1\COc2ccc(O)cc2C1=O,96.4%,6.88% (active),79.9%,121%,92.1%,83.9%,104%,92.5%,95.2%,77.8%
O=C(Nc1ncc(Cc2cccc(C(F)(F)F)c2)s1)c1ccc2c(c1)OCCO2,15.1%,8.17% (active),50.1%,30.2%,19.6%,38.3%,8.97% (active),-0.654% (active),45.5%,21.6%
Nn1c(-c2ccc(Cl)cc2)nc2c(-c3ccc(Cl)cc3)nc3ccc(Cl)cc3c2c1=O,-32.5% (active),18.5%,10.1%,36.6%,1.11% (active),14.8%,22.6%,14.1%,3.36% (active),-0.438% (active)
O=C(Cc1ccc(F)cc1)c1ccccc1,127%,100%,107%,111%,118%,113%,117%,113%,114%,105%
CCCCCCCCCCCCCCCC(=O)O[C@@H]1[C@@H](O)[C@@H](O)C([C@H](NC(=O)[C@@H]2C[C@@H](CCC)CN2C)[C@H](C)Cl)O[C@@H]1SC (stereo not given in full),114%,100%,87.1%,110%,106%,105%,104%,92%,105%,98.9%
COc1ccc2c(c1)CCNC21C(=O)Nc2c(Br)cc(Br)cc21 (stereo not given),110%,98.8%,88.3%,74.7%,133%,100%,103%,94%,100%,97.7%
OCc1cc(CN2CCCCC2)c(O)c2ncccc12,49.5%,55.5%,62.8%,49.5%,73.8%,48.2%,60.6%,54%,77.8%,36.2%
O=C(O)C1C2CCC1C(O)C2 (stereo not given),100% and 108%,107% and 92.7%,109% and 86.3%,103% and 113%,111% and 116%,97.7% and 101%,108% and 121%,94.9% and 101%,100% and 103%,98.8% and 95.4%
C#CCOCC1CN(C)C(=O)O1 (stereo not given),107%,101%,110%,110%,131%,113%,105%,102%,104%,107%
COc1cc(-c2nc(SCCC(C)C)nc(Nc3ccc(F)cc3)c2C#N)cc(OC)c1OC,66.2%,85.2%,94.4%,38.4%,95.5%,65.9%,85.4%,52.3%,103%,91%
O=C(NNc1ccccc1)c1ncc[nH]1,55.8%,7.21% (active),54.1%,81.5%,107%,59.3%,90.2%,48.7%,71.5%,37.4%
O=C(N=Nc1c(O)[nH]c2ccccc12)Nc1ccccc1Cl,98.8%,88.1%,96.9%,85.1%,101%,96.8%,94.1%,95.7%,92%,94.7%
COc1ccc2c(c1)oc1c(C)c3c(c(C)c12)C(=O)N(Nc1ccccc1)C3=O,97.4%,101%,99.5%,105%,116%,100%,97.1%,95.1%,109%,95.3%
O=S(=O)(O)c1ccc(N=Nc2ccc(N=Nc3cccc4ccccc34)c(S(=O)(=O)O)c2)cc1,109%,104%,107%,80.3%,119%,106%,106%,102%,107%,99.5%
CC(Sc1ccccc1)C(=O)O (stereo not given),107%,152%,67.5%,93.2%,94.2%,105%,91.8%,103%,103%,95.2%
O=C1CCc2c(sc3[nH]c(=S)n(Cc4ccc(Cl)cc4)c(=O)c23)C1,23.7%,11%,1.17% (active),-24.7% (active),5.18% (active),18.7%,-6.67% (active),-57.4% (active),-14.9% (active),12.4%
CCCCCCCCCCCCC[C@H](O)C[C@H](O)[C@H](C)N,96.9% [1.25 µM],102% [1.25 µM],132% [1.25 µM],90% [1.25 µM],8.68% [1.25 µM] (active),115% [1.25 µM],108% [1.25 µM],100% [1.25 µM],113% [1.25 µM],95.9% [1.25 µM]
